Consider 14 compounds from the supplement of paper PMC7156485.

± gives the standard deviation of the averaged measurements.
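Also: TDF denotes transformed human dermal fibroblasts of mesenchymal origin.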

The experiment deals with HCC1569. The experiment is described as follows: cell number relative to DMSO (% of DMSO); higher = more cells (less growth inhibition / toxicity). The settings on record: concentration: 10 µM; 24 h. Put shortly:
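H1.0 nuclear intensity or cell number is expressed as percent of the plate control, with the median of replicates taken. HCC1569 and TDF cells were treated with compounds at 10 µM for 24 h at 37 °C, in triplicate, then fixed and immunostained for H1.0 with DAPI as a nuclear stain. HCC1569 values were smoothed to correct for positional effects.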
`C[Se]CCC(N)C(=O)O` (centres undefined) [Selenomethionine] returned a cell number of 100.

For the compound `Cc1c(C)c2c(c(C)c1O)CCC(C)(C(=O)O)O2` (centres undefined) [Trolox], the cell number came out at 101.

The compound `COc1ccc(C=Cc2cc(OC)cc(=O)o2)cc1` [Yangonin] returned a cell number of 98.9.

The compound `CC(C)NCC(O)COc1ccc(CCOCC2CC2)cc1.Cl` (centres undefined) [Betaxolol hydrochloride] registered a cell number of 102.

The compound `CC1(C)CC=C(c2cnc3ccccc3c2)c2cc(C(=O)Nc3ccc(C(=O)O)cc3)ccc21` registered a cell number of 99.8.

Compound `CNCCC(Oc1ccc(C(F)(F)F)cc1)c1ccccc1` (centres undefined) [Fluoxetine] registered a cell number of 99.3.

For `Cc1ccc(S(=O)(=O)NC(=O)NN2CCCCCC2)cc1` [Tolazamide], the cell number was found to be 101.3 ± 0.45.

Turning to `CC(CCc1ccc(O)cc1)NCCc1ccc(O)c(O)c1.Cl` (centres undefined) [Dobutamine hydrochloride], the cell number was 101.

As to `COc1ccnc(CS(=O)c2nc3ccc(OC(F)F)cc3[nH]2)c1OC` (centres undefined) [Pantoprazole], the cell number came out at 100.

Compound `COc1cccc(/C=N/CC/N=C/c2cccc(OC)c2[O-])c1[O-].[Cl-].[Mn+2]` showed a cell number of 99.1.

On to `O=C(CCNNC(=O)c1ccncc1)NCc1ccccc1` [Nialamide], for which the cell number is 102.5 ± 0.38.

For `CN(Cc1ccc(C(C)(C)C)cc1)Cc1cccc2ccccc12` [Butenafine], the cell number is 101.

In the case of `O=Nc1ccc2oc(=O)ccc2c1` [6-Nitroso-1,2-benzopyrone], the cell number worked out at 100.

The compound `CN(C)c1ccc(C2Nc3ccc4ccccc4c3C3=C2C(=O)CC(C)(C)C3)cc1Br` (centres undefined) registered a cell number of 91.7.
